OPRM1-OPRD1 inv – inverse agonist of human OPRM1-OPRD1 heterodimerization; P35372+P41143; cell-based MOR-DOR heterodimer luminescence, inverse agonism; inhibition, % at 9.3 µM; actives 0.21% (n = 340,000); AID 504357; in the data active = inhibition above about 22%, passing the limit was not always enough
Target sequence (P35372 whole entry, looked up): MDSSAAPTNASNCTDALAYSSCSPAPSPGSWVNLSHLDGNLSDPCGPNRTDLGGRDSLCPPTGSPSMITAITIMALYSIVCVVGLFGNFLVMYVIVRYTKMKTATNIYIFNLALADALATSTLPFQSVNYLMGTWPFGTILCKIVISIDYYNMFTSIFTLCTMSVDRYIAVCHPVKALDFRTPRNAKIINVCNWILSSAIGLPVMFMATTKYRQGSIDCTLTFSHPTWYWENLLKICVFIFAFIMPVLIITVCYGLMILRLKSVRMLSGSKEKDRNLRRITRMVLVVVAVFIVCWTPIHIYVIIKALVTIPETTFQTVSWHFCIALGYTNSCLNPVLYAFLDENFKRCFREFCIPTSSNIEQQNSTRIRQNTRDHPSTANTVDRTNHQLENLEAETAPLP
Target sequence (P41143 whole entry, looked up): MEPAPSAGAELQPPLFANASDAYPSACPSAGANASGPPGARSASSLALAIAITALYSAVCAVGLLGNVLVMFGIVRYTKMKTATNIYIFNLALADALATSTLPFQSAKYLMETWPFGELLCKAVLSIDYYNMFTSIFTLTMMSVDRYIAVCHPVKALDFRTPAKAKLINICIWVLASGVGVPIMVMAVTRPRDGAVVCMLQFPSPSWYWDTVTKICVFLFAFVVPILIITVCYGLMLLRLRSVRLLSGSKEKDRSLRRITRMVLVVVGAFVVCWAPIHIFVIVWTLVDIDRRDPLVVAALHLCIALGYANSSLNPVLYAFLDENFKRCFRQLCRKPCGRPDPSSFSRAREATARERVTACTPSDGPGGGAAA
HTR5A inv ag – HTR5A inverse agonism, opioid heterodimer counter-screen | P47898 | HTR5A cell line, luminescence | AID 504634 | actives 0.083% (n = 340,000) | inhibition, % at 9.3 µM; in the data active = inhibition mostly above about 23%, no sharp cut-off; inactive = mostly below about 18%
HTR5A ag ctr – HTR5A agonism, opioid heterodimer counter-screen | HTR5A agonist assay, luminescence, cell-based | activation, % at 9.3 µM | actives 0.61% (n = 340,000) | AID 504692 | P47898; in the data active = activation mostly above about 9.5%, no sharp cut-off; inactive = mostly below about 7.6%
OPRM1-OPRD1 ag – agonists of human mu-delta opioid receptor heterodimerization; activation, % at 9.3 µM; actives 0.3% (n = 340,000); cells, OPRM1-OPRD1 heterodimerization, luminescence; P35372+P41143; in the data active = activation above about 18%
Hits are given with their value; 0 = inactive. Most compounds without a hit are left out; they make up all but 1.1% or so of the library.

SMILES | OPRM1-OPRD1 inv | HTR5A inv ag | HTR5A ag ctr | OPRM1-OPRD1 ag
CN(CCNC(=O)C1CCN(c2ncnc3c2nc2n3CCCCC2)CC1)Cc1ccccc1 | 0 | 0 | 11 | 0
Cn1c(=O)c2c(nc(NCc3ccco3)n2C/C=C/c2ccccc2)n(C)c1=O | 0 | 0 | 11 | 0
CCOC(=O)c1cc(-c2ccccc2)n(CCC(=O)N2CCN(c3ccccc3OC)CC2)c1C | 0 | 0 | 0 | 0
O=C(NCc1ccc(F)cc1)C1CCC(CNS(=O)(=O)c2cccs2)CC1 (stereo not drawn) | 0 | 0 | 14.2 | 0
COc1ccc(/C=N\NC(=O)c2ccc(Cn3cc(Br)c([N+](=O)[O-])n3)o2)c(OC)c1C | 0 | 0 | 11 | 0
CCOC(=O)CNc1nc(Cl)nc(Nc2ccc(C)cc2)n1 | 0 | 0 | 13.8 | 0
COc1ccc(C2=NN(C(=O)CSc3ncccn3)C(c3ccc(C)cc3)C2)cc1 (stereo not drawn) | 0 | 0 | 0 | 0
Oc1cccc(C(O)CNCc2ccc(OCc3ccc(Cl)cc3Cl)cc2)c1 (stereo not drawn) | 0 | 0 | 12.5 | 0
C#CC(=O)N(c1cccc(OC)c1)C(C(=O)NC1CCCC1)c1cccs1 (stereo not drawn) | 0 | 0 | 28.1 | 28.1
O=C1N/C(=C/c2cccn2-c2ccccc2)C(=O)N1Cc1ccc(F)cc1 | 0 | 0 | 0 | 0
COc1cc(CNCCc2c[nH]c3ccccc23)ccc1OCc1ccc(F)cc1 | 0 | 0 | 10.8 | 0
Cc1[nH]nc2nc(SCC(=O)NCCC3=CCCCC3)n(-c3ccc(Br)cc3)c(=N)c12 | 0 | 0 | 15 | 25
CCCC1(C(=O)O)NC(c2ccccc2O)C2C(=O)N(c3cccc(Cl)c3)C(=O)C21 (stereo not drawn) | 0 | 0 | 13.9 | 0
COc1ccc(CC(=O)N/N=C/c2sccc2C)cc1 | 0 | 0 | 0 | 0
O=C(N/N=C/c1sc(=O)n(Cc2ccc(Br)cc2)c1Cl)c1ccco1 | 0 | 0 | 26 | 27
CC(C)Oc1ccccc1-c1nc(SCC(=O)O)n[nH]1 | 0 | 0 | 12.3 | 0
O=S(=O)(c1ccc2c(c1)OCCO2)N1CCN(Cc2ccccc2)CC1 | 0 | 0 | 14.0 | 0
CC(=O)NC1CC2CCCC(C1)N2Cc1ccc(C)cc1 (stereo not drawn) | 0 | 0 | 14.0 | 0
O=S(=O)(c1ccc2c(c1)OCCO2)N1CCN(Cc2ccc3c(c2)OCO3)CC1 | 0 | 0 | 0 | 0
Cc1cccc(CCNC(=O)c2cc(S(=O)(=O)N3CCCC3)cn2C)c1 | 0 | 0 | 0 | 0
CC(C)(C)c1ccc(C(=O)N2CCC(C(=O)NCC3CCCO3)CC2)cc1 (stereo not drawn) | 0 | 0 | 0 | 0
CCN(CC)c1ccc(C(=C2C=CC(=[N+](CC)CC)C=C2)c2ccccc2)cc1 | 0 | 0 | 0 | 52.3
CCCc1nc2ccc(NC(C)=O)cc2c(=O)n1Cc1ccc(Cl)cc1 | 0 | 0 | 10 | 0
COc1cccc(C(=O)COc2ccc3c(C)cc(=O)oc3c2)c1 | 0 | 0 | 0 | 0
Cc1ccc(/C=C2/NC(=O)N(Cc3ccccc3F)C2=O)o1 | 0 | 0 | 0 | 0
SMILES | OPRM1-OPRD1 inv | HTR5A inv ag | HTR5A ag ctr | OPRM1-OPRD1 ag
COc1cc(C(=S)N2CCOCC2)cc(OC)c1OC(=O)c1ccccc1[N+](=O)[O-] | 0 | 0 | 0 | 0
O=C1C(=C(I)I)c2ccccc2-c2ccccc21 | 0 | 0 | 0 | 41
c1ccc(N2CCN(c3ncnc4c3oc3ccccc34)CC2)cc1 | 0 | 0 | 14.2 | 0
CCCOc1ccc(CC2CCC(=O)NC2=O)cc1 (stereo not drawn) | 0 | 0 | 0 | 0
O=C(CCCCl)NC(=S)Nc1cc(C(F)(F)F)ccc1N1CCOCC1 | 0 | 0 | 0 | 0
Cc1nnc(C)n1/N=C/c1cccc([N+](=O)[O-])c1 | 0 | 0 | 0 | 0
Cc1cc(C)n(C(=O)/C(C#N)=N/Nc2cc(Cl)cc(Cl)c2)n1 | 0 | 0 | 10.5 | 0
Cc1ccccc1Nc1nc(-c2ccccc2)c(C(=O)Nc2cccnc2)s1 | 0 | 0 | 0 | 0
Cc1ccc2c(c1)c1c3n2CCCNC3CCC1 (stereo not drawn) | 0 | 0 | 10 | 0
Cc1ccc(Cl)cc1N1CCN(S(=O)(=O)c2ccc(-c3ccc(=O)[nH]n3)o2)CC1 | 0 | 0 | 0 | 0
O=C(NCc1ccc(Cl)cc1)C1CCCN(c2ncnc3c2nc2n3CCCCC2)C1 (stereo not drawn) | 0 | 0 | 13 | 0
NC(=O)c1ccccc1OCC(=O)Nc1cccnc1Cl | 0 | 0 | 0 | 0
CCCCOC(=O)Cn1c(=O)n(CC(=O)OCCCC)c2ccccc21 | 0 | 0 | 0 | 0
O=S(=O)(c1cccc(C(F)(F)F)c1)N1CCN(c2ccccc2)CC1 | 0 | 0 | 0 | 0

Compound activity: PubChem, The Scripps Research Institute Molecular Screening Center
